Assay outcomes (PubChem)
Most compounds without a hit are left out; they make up all but 7.4% or so of the library.
NPC1 prom act = NPC1 promoter activation; AID 485313; Huh7 NPC1 promoter luciferase reporter, 24 h; hit rate 2.4% among 320,000; Potency, µM (series often up to 9.22 µM), without a hit: at the top dose activation, hits mostly activators; further: % of control where 0% means no effect; nearly all actives have a fitted effect of over 60% in size
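Quantitative HTS used a cell-based reporter: Huh7 cells stably bearing the NPC1 promoter upstream of luciferase were treated with compounds for 24 h, and promoter activation was read as luminescence.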
SMN2 splice enh = enhancers of SMN2 splice variant expression. hit rate 2.8% among 210,000. Potency, µM (doses to about 46.1 µM), for the others: at the highest dose activity change, positive = activation, most hits filed as activators. HEK293 SMN2-luciferase splicing reporter, luminescence, 30-36 h; further: % of control where 0% means no effect; nearly all actives have a fitted effect of over 55% in size
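HEK293 cells carry an SMN2 […]–luciferase reporter in which exon 7 inclusion puts luciferase in frame. Cells were plated 10-12 h before compound addition, then incubated 30-36 h at 37C. ONE-Glo luminescence was read; sodium butyrate at 4.5 mM final served as control.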
FLuc counter = inhibits or activates purified firefly luciferase, miR-21 counter-screen. P08659. Potency, µM (series often up to 57.5 µM), for inactives: top-dose activity change, negative = inhibition, actives largely listed as inhibitors. purified FLuc, Km substrates, luminescence inhibition. hit rate 6.9% among 360,000. AID 588342;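 further: plate controls were vehicle for no effect and reference inhibitor for full effect; nearly all actives have a fitted effect of over 55% in size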
Target sequence (P08659 whole entry, looked up): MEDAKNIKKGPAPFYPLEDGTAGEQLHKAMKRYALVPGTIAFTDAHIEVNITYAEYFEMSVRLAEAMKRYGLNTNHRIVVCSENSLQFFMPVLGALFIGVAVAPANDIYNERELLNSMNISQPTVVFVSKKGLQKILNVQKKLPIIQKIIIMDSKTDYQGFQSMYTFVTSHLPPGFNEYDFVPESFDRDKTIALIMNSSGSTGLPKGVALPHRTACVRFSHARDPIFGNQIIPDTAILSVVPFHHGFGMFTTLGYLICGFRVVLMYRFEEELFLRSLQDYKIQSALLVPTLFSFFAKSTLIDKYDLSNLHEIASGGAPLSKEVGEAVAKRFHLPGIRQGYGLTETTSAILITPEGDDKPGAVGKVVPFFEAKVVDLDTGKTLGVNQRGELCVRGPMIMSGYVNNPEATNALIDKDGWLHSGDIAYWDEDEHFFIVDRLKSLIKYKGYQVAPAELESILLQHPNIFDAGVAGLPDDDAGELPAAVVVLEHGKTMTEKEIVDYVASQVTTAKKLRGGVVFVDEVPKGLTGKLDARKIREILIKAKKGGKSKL
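Purified P. pyralis luciferase, 10 nM final, with Km-level 10 uM D-luciferin and 10 uM ATP in 50 mM Tris acetate pH 7.5, 10 mM Mg acetate, 0.01% Tween-20, 0.05% BSA; 6-point qHTS titration about 60 µM downward; luminescence read.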
Rab9 prom act = activators of Rab9 promoter | Potency, µM (top dose mostly 9.22 µM), without a hit: at the top dose activation, negative = inhibition, usual class: activators | Huh7 Rab9 promoter-luciferase reporter, luminescence, 24 h | hit rate 2.8% among 320,000; further: % of control where 0% means no effect; nearly all actives have a fitted effect of over 60% in size
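Cells were plated at 1500 per well in reduced-serum medium with 10% FBS and left 2 h. Compound in DMSO was then added for 24 h at 37 °C. Reporter signal was read by luminescence after 10 min with luciferase detection reagent.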
p53 reactivator = mutant p53 re-activation in reporter cells; H1299 p53-A138V BP100-luciferase reporter, luminescence, 24 h; Potency, µM (top dose mostly 92.2 µM), inactives show top-dose activity change, positive = activation, hits mostly activators; hit rate 0.063% among 320,000; further: % of control where 0% means no effect; nearly all actives have a fitted effect of over 45% in size
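p53-null H1299 cells stably carrying temperature-sensitive p53-A138V and a BP100-luciferase reporter were pinned with compounds (4-point, 1:5 series) and held 24 hrs at 37 deg C. Luminescence was read 10 min after detection reagent.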
ELG1 genotox = induces genotoxicity in HEK293T cells with luciferase-tagged ELG1; Potency, µM (doses to about 46 µM), without a hit: top-dose activity change, positive = activation, most hits filed as activators; HEK293T ELG1-luciferase reporter, luminescence, 16 h; hit rate 1.3% among 330,000; further: % of control where 0% means no effect; nearly all actives have a fitted effect of over 60% in size
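Reporter readout depends on ELG1 protein level, which increases with genetic stress. After 16 hr compound exposure at 37 °C, luciferase activity was quantified using ONE-Glo.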
Active calls of the source: *; ? = inconclusive; . = no result shown; [ ] = remark or other dose. The call rests on the fitted dose curve; in most records, active means well fitted curve in the direction sought with a large enough effect; inconclusive means small, poorly fitted or top-dose-only effect, or another doubt; inactive means no such curve, though single readings can be large; an effect the other way counts as inactive or inconclusive. Potency means the concentration at half of the fitted maximal effect.

SMILES	NPC1 prom act	SMN2 splice enh	FLuc counter	Rab9 prom act	p53 reactivator	ELG1 genotox
Cc1cc(Cl)c2cc3ccccc3cc2n1	1%	.	-7%	1%	-1%	1%
N#Cc1c(/N=C/c2ccc(-c3ccc(C(=O)O)c(Cl)c3)o2)sc2c1CCCC2	1%	.	2.4µM*	-4%	2%	8%
Cc1cc(N2CCN(C)CC2)nc2ccc(NC(=O)CCC(=O)N3CCN(c4ccc([N+](=O)[O-])cc4)CC3)cc12	-4%	.	-9%	-18%	4%	-3%
Cc1ccn2cc(-c3ccc(O)c(O)c3)nc2c1	?	.	3µM*	17%	?	3.3µM*
CCCCCc1ccc(-c2ccc(C(=O)Oc3ccc(C(=O)OC)cc3)cc2)nc1	.	-46%	12µM*	.	.	.
N#C/C(=N/Nc1ccc([N+](=O)[O-])cc1)C(=N)N1CCCCC1	1µM*	3.2µM*	9.5µM*	0.56µM*	?	?
CC(C)COC(=S)Nc1ccccc1	0%	-9%	17µM*	2%	7%	?
COc1ccc(C)cc1NC(=O)Nc1ccccc1	2%	-10%	?	10%	3%	-7%
COc1ccc2nc(NC(=O)c3cccc(OCc4c(C)noc4C)c3)sc2c1	-9%	-23%	1.5µM*	5%	?	-17%
Cc1cccc(-c2nc(SCCCOc3ccccc3Cl)n3[nH]c(=O)cc3n2)c1	.	.	6.7µM*	.	.	.
COc1cc(/C=N/NC(=O)c2ccc3c(c2)OCO3)ccc1O	17%	.	17µM*	18%	22%	?
COc1ccccc1-c1cc(-c2ccc(C)cc2)nc(SCc2nnc(-c3ccccc3)o2)c1C#N	-1%	-20%	-1%	-10%	-4%	-1%
O=C(O)c1cc(S(=O)(=O)N2CCN(S(=O)(=O)c3ccc4ccccc4c3)CC2)ccc1Br	.	.	.	.	2%	0%
O=C(Nc1cccc(-c2ccc(N3CCOCC3)nn2)c1)c1ccc(Cl)cc1	?	.	2.1µM*	?	12%	?
CCOC(=O)Cn1c(=O)oc2cc(S(=O)(=O)N3CCN(c4cccc(C)c4C)CC3)ccc21	.	17%	-2%	.	.	.
CCCC(CCC)C(=O)Nc1cc(-c2cn3cccnc3n2)ccc1OC	.	.	-8%	.	.	.
CC(=O)c1cccc(Nc2nc(-c3ccccc3)cs2)c1	3.2µM*	11µM*	3.4µM*	1.3µM*	8%	?
Oc1c(Cl)cc(Cl)cc1/C=N/NC(=S)NC1CC2C=CC1C2 (stereo not given)	-2%	.	?	-6%	2%	-12%
COc1ccc(C(=O)n2c(SC)nc3cc4c(cc32)OCCO4)cc1	17%	9%	19µM*	29%	?	?
COC(=O)N/N=C/C1=C[N+](=O)c2ccccc2[N+]1=O	.	4%	.	.	.	.
CC(NCc1ccc2c(c1)OCO2)C(=O)N1CCc2ccccc21 (stereo not given)	-3%	-18%	2%	0%	-1%	1%
Cc1c(C(=O)N2CCCC2)oc2c1-c1nn(CC(=O)NCc3ccccc3F)cc1CC2	.	.	-13%	.	.	.
CSc1nc(C(=O)N2CCCC(Nc3ccc(C)c(C)c3)C2)cs1 (stereo not given)	9%	.	-4%	-6%	-3%	-11%
CC(C)(C)c1ccc(OCCn2ccccc2=O)cc1	1.4µM*	11µM*	5.4µM*	1.1µM*	18%	4.6µM*
O=c1n(Cc2ccccc2Cl)nc2n1-c1ccccc1SC2	?	.	24µM*	3.5µM*	4%	?
SMILES	NPC1 prom act	SMN2 splice enh	FLuc counter	Rab9 prom act	p53 reactivator	ELG1 genotox
COc1ccc(/C=N/Nc2cc(C)nc3ccccc23)cc1	13%	.	?	-2%	10%	?
COc1ccc(Cl)cc1NC(=S)N1CCCC1	4%	4%	0%	-1%	-9%	-1%
COCCNC(=O)COC(=O)c1cc(-c2ccc(OC)cc2)nc2ccccc12	13%	?	11µM*	14%	-2%	2%
COc1cccc(CNC(=O)CCCCCn2c(=O)[nH]c3cc(OC)c(OC)cc3c2=O)c1	.	7%	-8%	.	.	.
Cc1cc(=O)oc2cc(NC(=O)c3c(Cl)cnn3C)ccc12	30%	.	-6%	23%	13%	?
COc1cc(/C=N/NC(=S)Nc2cccc(C(=O)O)c2)cc(OC)c1OC	1%	?	24µM*	-1%	15%	2%
Cc1ccc(C)c(S(=O)(=O)NC(C)C(=O)Nc2ccc(-c3nc4ccccc4s3)cc2)c1 (stereo not given)	3.5µM*	5%	7.6µM*	3.2µM*	15%	?
O=C(Nc1ncccc1O)c1ccc2ccccc2c1	-3%	.	1%	-7%	-4%	-7%
Clc1cccc(Cl)c1CSc1nnc(/C=C/c2ccccc2)o1	1%	-4%	-13%	0%	2%	1%
CCCc1[nH]n(-c2nc3ccccc3s2)c(=O)c1C=NCCN1CCOCC1	18%	41%	17µM*	16%	?	?
Cc1cccc(Nc2nnc(SCC(=O)c3ccc(O)cc3O)s2)c1	-2%	.	9.5µM*	5%	24%	?
COc1ccc(NC(=O)Cn2nc(-c3ccncc3)ccc2=O)cc1Cl	.	.	0%	.	.	.
CCN(c1ccccc1)S(=O)(=O)c1ccc(C(=O)N(CCN(C)C)c2nc3c(F)cc(F)cc3s2)cc1	-4%	.	-2%	4%	?	0%
O=[N+]([O-])c1ccc(/C=N/Nc2nc3ccccc3o2)cc1	2µM*	.	-21%	2µM*	.	?
O=C(O)c1cc(-c2ccccc2)nc2ccccc12	1%	-20%	24µM*	1%	8%	3%
CN(C)c1ccc(/C=C(\C#N)C(=O)OCC(=O)N(C)C2CCS(=O)(=O)C2)cc1 (stereo not given)	-1%	.	24µM*	-1%	17%	?
C[C@]12CC[C@H]3c4ccc(O)cc4CC[C@@H]3[C@H]1C/C(=N/O)[C@H]2O	.	-19%[9.22 µM]	.	.	.	.
CCOC(=O)c1c(SCC(=O)Nc2nccs2)nc(C)c(C)c1C	2.8µM*	.	-1%	2.5µM*	?	?
COc1cc(CNC(=O)c2cccc(COc3ccc(Cl)cc3)c2)cc(OC)c1	0.71µM*	2.5µM*	11µM*	0.22µM*	?	?
COc1cc(NC(=O)c2cc(OC)c(OC)c(OC)c2)c(OC)cc1NC(=O)CN1CCCCC1	-2%	8%	13µM*	-1%	-19%	1%
O=C(CSc1nnc(NC(=O)c2ccco2)s1)Nc1cccc(F)c1	?	.	6.7µM*	?	?	?
O=C(O)c1cc(Cl)cc(Cl)c1	.	-2%	.	.	.	.
O=C(N/N=C/c1cccs1)c1[nH]ncc1Br	3.5µM*	.	21µM*	4µM*	?	16µM*
Cc1[nH]c(N=Nc2ccccc2)nc1N=Nc1ccccc1	0%	.	6µM*	-4%	?	8%
